# Results as given in the supplement of paper PMC11732987, “Enantioselective OTUD7B fragment discovery through chemoproteomics screening and high-throughput optimisation” (Communications Chemistry, 2025).
# Values without a mark were called inactive.
# Tests used:
# Experiment in all cases: log2 ratio of Biotin-Ahx-Ub-VS probe labelling (fragment/DMSO); higher = less target engagement (more negative = stronger competition), active = hit call of the paper (q ≤ 0.05, log2 ratio ≤ -1)
# Conditions in all cases: compound concentration: 200 uM; treatment time: 3 h
# USP42 = target: T1, USP42 (UniProt Q9H9J4)
# T1 sequence (whole entry): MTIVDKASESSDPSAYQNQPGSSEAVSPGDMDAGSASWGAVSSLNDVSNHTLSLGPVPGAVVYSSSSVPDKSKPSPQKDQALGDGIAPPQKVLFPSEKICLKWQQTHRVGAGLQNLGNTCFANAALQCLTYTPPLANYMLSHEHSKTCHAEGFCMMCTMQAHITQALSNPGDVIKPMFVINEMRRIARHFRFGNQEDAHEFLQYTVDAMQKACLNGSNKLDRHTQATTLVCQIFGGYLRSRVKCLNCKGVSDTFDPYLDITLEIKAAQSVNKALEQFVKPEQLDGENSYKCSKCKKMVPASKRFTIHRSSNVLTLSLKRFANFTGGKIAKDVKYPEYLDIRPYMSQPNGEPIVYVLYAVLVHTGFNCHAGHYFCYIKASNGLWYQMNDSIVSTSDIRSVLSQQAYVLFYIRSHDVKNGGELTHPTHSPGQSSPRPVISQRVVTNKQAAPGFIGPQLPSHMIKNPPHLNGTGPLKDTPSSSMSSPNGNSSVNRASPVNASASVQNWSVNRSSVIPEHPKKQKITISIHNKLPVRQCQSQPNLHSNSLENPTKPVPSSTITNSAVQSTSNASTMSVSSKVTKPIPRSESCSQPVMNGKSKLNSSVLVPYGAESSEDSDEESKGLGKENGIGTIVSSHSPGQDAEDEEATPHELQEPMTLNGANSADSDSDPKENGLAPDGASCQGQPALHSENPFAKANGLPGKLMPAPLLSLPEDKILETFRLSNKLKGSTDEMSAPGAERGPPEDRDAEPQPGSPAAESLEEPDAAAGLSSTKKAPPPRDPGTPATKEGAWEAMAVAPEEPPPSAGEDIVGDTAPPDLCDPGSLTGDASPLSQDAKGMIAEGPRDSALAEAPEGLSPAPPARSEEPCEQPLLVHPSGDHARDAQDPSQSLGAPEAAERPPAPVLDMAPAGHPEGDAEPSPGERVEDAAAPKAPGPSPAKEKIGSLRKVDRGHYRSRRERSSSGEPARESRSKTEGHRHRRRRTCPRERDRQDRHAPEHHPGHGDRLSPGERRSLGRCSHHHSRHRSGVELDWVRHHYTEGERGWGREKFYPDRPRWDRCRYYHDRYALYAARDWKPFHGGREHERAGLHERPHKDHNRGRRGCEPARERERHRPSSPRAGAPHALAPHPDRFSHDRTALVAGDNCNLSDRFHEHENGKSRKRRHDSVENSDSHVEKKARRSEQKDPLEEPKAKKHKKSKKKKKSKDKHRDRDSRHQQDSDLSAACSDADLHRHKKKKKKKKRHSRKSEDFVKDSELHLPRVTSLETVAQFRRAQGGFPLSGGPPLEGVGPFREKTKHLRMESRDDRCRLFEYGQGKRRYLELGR
# Summary of the method: (§1)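 HEK293T lysate (495 µg per sample, in Tris/CHAPS/IGEPAL buffer with protease inhibitors) was treated in triplicate with fragment at 200 µM or with DMSO for 3 h. It was then treated with Biotin-Ahx-Ub-VS (0.5 µM final) for 1 h. Labelled DUBs were NeutrAvidin-enriched, digested with LysC and trypsin, and run by diaPASEF LC-MS/MS. Spectronaut label-free quantities were global-median-normalised. Values are average log2 ratios fragment/DMSO by unpaired t-test, using proteins with ≥2 unique peptides.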
# USP46 = USP46 (UniProt P62068)
# Summary of the method: as §1
# USP47 = target: T2, USP47 (UniProt Q96K76)
# T2 sequence (whole entry): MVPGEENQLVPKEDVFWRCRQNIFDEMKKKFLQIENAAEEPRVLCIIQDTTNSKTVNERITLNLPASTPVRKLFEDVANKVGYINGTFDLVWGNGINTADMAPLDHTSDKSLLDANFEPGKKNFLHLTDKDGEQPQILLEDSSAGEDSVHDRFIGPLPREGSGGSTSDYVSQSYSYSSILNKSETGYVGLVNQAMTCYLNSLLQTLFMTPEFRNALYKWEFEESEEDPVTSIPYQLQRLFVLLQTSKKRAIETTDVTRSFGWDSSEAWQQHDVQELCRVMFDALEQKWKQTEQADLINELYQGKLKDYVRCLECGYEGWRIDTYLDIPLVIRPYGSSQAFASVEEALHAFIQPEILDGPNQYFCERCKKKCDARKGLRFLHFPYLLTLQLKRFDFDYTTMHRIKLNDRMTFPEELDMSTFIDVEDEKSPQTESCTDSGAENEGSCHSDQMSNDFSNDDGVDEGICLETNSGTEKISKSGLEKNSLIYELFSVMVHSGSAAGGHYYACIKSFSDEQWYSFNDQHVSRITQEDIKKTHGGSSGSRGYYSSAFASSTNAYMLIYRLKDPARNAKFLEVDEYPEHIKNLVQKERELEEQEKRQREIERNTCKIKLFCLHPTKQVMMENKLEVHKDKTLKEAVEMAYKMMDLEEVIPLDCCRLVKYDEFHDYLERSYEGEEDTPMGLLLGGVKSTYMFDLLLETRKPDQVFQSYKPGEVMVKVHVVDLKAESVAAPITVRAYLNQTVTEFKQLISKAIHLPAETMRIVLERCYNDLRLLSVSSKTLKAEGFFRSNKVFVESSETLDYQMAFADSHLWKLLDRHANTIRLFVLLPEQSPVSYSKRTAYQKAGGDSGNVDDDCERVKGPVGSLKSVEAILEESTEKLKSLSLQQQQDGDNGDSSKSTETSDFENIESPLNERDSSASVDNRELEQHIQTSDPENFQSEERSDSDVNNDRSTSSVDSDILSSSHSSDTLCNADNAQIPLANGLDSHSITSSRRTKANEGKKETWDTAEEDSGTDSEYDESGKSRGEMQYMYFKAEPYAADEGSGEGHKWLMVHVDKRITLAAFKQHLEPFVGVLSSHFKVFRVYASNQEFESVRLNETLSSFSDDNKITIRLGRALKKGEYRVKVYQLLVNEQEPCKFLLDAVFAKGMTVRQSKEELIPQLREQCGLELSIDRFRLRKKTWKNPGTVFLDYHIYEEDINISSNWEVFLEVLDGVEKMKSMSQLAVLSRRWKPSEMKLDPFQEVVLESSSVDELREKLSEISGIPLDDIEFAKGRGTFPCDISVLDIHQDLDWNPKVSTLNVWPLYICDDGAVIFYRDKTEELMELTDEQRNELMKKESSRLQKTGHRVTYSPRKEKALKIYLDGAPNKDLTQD
# Summary of the method: as §1
# USP48 = target: T3, USP48 (UniProt Q86UV5)
# T3 sequence (whole entry): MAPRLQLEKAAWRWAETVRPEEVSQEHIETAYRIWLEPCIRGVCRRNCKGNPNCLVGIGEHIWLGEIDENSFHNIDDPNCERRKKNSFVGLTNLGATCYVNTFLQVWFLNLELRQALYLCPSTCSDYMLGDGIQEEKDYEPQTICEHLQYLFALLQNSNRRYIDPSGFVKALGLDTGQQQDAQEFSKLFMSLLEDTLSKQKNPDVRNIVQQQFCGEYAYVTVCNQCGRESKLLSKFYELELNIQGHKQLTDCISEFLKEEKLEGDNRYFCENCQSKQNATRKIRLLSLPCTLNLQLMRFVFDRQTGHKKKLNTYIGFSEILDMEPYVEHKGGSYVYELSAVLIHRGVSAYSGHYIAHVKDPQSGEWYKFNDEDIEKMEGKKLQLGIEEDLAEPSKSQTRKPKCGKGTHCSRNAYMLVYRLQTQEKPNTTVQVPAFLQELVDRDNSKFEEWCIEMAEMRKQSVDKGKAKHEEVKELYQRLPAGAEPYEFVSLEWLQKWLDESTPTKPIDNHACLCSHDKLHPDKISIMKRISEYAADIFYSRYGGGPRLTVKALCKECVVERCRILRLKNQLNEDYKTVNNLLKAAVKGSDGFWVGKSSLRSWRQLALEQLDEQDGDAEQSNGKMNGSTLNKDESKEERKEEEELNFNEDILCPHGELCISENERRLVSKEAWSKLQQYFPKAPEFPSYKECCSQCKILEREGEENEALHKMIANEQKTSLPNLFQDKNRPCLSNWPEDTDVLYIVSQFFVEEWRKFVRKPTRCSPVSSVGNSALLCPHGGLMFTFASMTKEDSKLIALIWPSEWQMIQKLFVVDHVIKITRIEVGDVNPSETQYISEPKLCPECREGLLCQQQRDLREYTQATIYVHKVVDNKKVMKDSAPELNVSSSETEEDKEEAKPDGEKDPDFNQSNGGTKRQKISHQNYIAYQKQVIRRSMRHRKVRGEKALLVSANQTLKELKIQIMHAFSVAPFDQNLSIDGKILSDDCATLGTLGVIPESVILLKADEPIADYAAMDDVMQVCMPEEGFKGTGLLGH
# Summary of the method: as §1
# USP5 = target: T4, USP5 (UniProt P45974)
# T4 sequence (whole entry): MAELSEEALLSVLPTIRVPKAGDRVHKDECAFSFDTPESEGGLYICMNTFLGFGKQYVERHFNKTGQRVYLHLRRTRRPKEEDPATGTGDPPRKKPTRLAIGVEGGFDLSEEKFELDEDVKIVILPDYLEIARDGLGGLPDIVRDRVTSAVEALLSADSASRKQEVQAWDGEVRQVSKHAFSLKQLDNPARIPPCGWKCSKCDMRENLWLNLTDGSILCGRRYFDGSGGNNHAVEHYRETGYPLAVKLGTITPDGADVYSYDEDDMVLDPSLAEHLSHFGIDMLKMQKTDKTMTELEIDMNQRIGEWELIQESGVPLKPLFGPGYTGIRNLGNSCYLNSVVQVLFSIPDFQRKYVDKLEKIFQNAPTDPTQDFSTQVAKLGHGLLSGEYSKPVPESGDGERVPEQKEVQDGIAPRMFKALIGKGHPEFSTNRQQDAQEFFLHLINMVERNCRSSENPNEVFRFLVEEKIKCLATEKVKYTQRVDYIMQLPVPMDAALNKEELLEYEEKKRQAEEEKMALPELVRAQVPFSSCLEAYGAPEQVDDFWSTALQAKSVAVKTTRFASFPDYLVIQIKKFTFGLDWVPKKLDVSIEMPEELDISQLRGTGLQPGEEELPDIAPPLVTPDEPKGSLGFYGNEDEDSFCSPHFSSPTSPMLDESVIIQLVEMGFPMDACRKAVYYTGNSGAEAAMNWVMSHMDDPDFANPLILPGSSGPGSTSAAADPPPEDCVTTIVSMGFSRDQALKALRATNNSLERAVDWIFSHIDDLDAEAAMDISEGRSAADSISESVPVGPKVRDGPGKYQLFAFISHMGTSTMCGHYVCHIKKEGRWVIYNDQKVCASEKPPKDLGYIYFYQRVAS
# Summary of the method: as §1
# USP54 = USP54 (UniProt Q70EL1)
# Summary of the method: as §1
# USP7 = USP7 (UniProt Q93009)
# Summary of the method: as §1
# USP8 = target: T5, USP8 (UniProt P40818)
# T5 sequence (whole entry): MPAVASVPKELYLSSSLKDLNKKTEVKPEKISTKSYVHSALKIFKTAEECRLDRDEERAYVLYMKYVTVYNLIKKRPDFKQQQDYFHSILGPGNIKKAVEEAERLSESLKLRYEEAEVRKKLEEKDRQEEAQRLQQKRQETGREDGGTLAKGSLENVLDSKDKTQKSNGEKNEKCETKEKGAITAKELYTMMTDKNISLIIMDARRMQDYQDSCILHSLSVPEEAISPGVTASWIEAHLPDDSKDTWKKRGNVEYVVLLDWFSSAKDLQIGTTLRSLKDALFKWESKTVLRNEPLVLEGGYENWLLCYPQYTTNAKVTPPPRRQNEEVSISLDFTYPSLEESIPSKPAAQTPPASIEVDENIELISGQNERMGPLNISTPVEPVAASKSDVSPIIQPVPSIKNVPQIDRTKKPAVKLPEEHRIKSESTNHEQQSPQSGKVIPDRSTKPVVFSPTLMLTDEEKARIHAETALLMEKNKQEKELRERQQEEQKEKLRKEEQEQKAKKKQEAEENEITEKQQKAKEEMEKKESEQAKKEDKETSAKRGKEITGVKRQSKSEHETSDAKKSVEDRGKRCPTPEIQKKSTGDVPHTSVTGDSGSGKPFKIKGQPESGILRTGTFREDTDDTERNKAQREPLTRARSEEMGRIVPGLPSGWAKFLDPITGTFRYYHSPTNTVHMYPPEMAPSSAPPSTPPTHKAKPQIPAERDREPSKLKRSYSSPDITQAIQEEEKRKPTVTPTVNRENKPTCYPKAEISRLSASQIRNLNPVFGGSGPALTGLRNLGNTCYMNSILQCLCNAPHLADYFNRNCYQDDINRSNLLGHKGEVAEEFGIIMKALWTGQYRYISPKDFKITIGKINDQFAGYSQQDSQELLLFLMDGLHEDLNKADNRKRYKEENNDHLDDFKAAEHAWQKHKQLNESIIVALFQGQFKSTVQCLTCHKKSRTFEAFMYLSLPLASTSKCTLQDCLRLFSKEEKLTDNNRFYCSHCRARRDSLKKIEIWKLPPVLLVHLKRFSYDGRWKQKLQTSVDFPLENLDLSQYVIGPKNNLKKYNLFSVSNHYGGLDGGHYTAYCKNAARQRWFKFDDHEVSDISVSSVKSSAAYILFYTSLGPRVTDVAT
# Summary of the method: as §1
# USP9X = USP9X (UniProt Q93008)
# Summary of the method: as §1
# UniProt O00487 = target: UniProt O00487
# Summary of the method: as §1
# Sequence of USP9X (Q93008 whole entry): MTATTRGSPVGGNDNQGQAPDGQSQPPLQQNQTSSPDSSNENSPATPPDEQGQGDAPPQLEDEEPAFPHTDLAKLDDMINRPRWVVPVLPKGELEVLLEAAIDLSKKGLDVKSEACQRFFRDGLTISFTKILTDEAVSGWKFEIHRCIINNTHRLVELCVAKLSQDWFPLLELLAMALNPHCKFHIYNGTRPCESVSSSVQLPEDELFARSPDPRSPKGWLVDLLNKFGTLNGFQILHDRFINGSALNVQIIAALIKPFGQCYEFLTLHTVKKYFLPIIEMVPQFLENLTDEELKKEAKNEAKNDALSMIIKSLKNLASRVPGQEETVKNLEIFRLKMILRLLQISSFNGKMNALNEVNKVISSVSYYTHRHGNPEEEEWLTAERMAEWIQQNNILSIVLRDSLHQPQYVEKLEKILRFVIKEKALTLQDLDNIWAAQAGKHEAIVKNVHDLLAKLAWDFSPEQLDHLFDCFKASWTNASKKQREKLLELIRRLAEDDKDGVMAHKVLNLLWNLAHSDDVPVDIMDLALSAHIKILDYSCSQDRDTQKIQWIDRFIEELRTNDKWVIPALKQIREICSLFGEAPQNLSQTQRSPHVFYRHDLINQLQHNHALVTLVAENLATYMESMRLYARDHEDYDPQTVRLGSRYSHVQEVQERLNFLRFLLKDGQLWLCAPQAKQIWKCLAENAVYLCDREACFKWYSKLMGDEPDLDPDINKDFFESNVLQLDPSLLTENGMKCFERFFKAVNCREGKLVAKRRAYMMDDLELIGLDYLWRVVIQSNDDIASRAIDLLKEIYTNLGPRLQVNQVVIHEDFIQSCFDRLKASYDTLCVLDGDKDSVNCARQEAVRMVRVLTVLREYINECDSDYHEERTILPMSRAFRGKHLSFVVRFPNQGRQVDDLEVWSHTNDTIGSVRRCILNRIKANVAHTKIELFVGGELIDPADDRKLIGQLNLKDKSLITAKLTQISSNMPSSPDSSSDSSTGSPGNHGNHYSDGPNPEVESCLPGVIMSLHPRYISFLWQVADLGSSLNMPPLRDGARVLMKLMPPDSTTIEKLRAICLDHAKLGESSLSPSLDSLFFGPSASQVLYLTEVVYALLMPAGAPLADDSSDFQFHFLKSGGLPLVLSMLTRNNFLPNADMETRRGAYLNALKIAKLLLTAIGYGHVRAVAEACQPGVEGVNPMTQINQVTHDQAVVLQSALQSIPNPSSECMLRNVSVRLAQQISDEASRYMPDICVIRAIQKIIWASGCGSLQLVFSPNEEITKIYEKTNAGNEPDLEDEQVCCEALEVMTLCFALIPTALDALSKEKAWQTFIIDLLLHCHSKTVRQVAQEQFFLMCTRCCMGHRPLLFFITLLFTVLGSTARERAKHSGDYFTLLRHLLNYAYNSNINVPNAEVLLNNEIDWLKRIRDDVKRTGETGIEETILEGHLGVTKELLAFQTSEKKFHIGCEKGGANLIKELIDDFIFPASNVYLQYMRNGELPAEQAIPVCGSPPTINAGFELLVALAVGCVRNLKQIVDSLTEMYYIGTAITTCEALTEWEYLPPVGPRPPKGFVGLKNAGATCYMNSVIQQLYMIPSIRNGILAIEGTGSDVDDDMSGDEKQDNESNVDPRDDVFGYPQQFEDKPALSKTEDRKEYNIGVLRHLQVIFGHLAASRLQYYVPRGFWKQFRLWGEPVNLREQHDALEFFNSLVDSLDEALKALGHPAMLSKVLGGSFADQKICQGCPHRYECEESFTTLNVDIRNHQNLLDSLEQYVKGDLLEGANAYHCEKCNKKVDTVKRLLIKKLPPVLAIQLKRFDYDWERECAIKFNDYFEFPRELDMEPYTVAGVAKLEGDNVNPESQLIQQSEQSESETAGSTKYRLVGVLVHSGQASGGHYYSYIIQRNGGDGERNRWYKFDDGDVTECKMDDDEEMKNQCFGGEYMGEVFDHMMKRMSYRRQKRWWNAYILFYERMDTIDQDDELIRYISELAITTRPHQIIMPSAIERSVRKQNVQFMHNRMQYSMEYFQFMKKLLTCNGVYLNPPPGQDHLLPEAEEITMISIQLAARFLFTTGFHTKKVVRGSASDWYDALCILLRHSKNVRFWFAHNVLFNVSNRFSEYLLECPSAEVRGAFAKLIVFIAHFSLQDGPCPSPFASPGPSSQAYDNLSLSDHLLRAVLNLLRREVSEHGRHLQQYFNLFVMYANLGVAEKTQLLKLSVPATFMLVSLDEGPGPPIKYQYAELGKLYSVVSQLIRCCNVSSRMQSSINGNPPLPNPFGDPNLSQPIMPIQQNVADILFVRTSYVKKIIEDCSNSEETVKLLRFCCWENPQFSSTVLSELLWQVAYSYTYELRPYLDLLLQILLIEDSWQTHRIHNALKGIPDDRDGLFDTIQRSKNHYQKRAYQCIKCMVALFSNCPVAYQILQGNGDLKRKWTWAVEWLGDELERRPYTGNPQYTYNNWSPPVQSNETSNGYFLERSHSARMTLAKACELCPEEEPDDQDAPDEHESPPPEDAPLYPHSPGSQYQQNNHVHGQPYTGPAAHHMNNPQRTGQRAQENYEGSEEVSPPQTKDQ
# Sequence of USP54 (Q70EL1 whole entry): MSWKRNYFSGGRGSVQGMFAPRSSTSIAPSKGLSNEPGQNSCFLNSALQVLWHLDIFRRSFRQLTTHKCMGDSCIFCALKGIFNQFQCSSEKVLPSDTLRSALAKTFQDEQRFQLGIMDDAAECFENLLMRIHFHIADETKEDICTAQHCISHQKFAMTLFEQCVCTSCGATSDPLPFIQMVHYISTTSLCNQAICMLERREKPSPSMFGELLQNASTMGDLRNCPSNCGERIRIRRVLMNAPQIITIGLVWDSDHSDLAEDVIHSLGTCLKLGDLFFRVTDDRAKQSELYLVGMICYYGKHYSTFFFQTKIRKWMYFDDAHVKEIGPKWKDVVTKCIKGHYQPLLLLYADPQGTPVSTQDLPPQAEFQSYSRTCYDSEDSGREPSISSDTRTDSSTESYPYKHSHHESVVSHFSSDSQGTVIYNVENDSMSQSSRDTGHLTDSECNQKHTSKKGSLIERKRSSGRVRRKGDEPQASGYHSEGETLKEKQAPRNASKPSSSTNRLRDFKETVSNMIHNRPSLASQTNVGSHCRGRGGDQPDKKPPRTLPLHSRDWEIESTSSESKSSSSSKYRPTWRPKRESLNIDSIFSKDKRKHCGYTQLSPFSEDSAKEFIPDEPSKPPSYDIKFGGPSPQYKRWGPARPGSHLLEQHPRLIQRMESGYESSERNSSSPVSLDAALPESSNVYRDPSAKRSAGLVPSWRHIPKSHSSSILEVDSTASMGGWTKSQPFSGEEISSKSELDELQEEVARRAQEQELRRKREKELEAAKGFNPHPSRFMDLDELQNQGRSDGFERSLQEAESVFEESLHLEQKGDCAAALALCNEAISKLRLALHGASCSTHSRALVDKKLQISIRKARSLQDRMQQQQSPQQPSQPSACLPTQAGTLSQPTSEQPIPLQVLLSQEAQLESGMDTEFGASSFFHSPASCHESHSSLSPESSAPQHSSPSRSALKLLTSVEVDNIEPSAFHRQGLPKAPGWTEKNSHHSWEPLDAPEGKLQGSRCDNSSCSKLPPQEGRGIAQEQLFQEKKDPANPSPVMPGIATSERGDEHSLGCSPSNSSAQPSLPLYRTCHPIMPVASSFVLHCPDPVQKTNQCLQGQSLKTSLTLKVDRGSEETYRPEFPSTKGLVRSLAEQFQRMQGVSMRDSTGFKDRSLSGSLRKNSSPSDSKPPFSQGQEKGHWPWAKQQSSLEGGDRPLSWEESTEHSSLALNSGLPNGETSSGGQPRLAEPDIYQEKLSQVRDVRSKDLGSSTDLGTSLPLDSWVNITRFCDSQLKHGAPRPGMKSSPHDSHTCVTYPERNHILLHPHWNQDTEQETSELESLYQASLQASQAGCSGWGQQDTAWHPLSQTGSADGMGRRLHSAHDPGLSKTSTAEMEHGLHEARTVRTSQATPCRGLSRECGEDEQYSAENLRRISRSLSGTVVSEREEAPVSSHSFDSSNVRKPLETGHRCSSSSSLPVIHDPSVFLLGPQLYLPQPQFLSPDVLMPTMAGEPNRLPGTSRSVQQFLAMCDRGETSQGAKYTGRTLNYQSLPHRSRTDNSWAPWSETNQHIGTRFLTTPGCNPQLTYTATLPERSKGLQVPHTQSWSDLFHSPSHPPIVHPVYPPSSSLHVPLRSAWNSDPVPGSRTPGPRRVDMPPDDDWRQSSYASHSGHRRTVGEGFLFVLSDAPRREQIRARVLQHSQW
# Sequence of UniProt O00487 (O00487 whole entry): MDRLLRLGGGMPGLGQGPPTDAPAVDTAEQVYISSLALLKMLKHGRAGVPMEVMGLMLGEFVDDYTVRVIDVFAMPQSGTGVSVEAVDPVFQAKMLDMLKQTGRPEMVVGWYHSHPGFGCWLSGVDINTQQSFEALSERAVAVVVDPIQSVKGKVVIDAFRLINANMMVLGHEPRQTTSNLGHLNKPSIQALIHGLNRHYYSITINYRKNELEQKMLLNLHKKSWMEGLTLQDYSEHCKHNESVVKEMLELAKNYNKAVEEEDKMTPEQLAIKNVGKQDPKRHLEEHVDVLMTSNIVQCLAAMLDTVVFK
# Sequence of USP46 (P62068 whole entry): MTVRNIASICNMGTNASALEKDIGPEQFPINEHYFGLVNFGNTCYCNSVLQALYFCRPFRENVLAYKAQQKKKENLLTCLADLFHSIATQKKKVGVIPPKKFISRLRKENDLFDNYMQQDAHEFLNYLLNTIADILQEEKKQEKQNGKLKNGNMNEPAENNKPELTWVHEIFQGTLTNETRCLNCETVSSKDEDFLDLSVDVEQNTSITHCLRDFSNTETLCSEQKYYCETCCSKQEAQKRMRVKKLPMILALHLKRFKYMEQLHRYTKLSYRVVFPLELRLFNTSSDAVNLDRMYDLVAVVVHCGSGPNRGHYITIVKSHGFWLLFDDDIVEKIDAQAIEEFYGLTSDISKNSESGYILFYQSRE
compound,measurement,setting,value
CCC1c2ccsc2CCN1C(=O)CCl (stereo not given),log2 ratio of Biotin-Ahx-Ub-VS probe labelling,USP42,0.624
same,log2 ratio of Biotin-Ahx-Ub-VS probe labelling,USP46,-0.333
same,log2 ratio of Biotin-Ahx-Ub-VS probe labelling,USP47,-0.618
same,log2 ratio of Biotin-Ahx-Ub-VS probe labelling,USP48,-0.725
same,log2 ratio of Biotin-Ahx-Ub-VS probe labelling,USP5,-0.159
same,log2 ratio of Biotin-Ahx-Ub-VS probe labelling,USP54,-0.451
same,log2 ratio of Biotin-Ahx-Ub-VS probe labelling,USP7,-1.23 (active)
same,log2 ratio of Biotin-Ahx-Ub-VS probe labelling,USP8,-0.157
same,log2 ratio of Biotin-Ahx-Ub-VS probe labelling,USP9X,-0.309
same,log2 ratio of Biotin-Ahx-Ub-VS probe labelling,UniProt O00487,-0.0357
